Measured values taken from publication PMC7862700, “An all-to-all approach to the identification of sequence-specific readers for epigenetic DNA modifications on cytosine”.

What was measured:
Test in all cases: DAPPL (digital affinity profiling via proximity ligation, sequencing); 10 mM Tris-HCl pH 7.5, 50 mM NaCl, 1 mM DTT, 4% glycerol, room temperature, 30 min; GST-TFs on glutathione beads, 16-mer random dsDNA library, 0.1% formaldehyde crosslink after washing; high values mean tight binding
Conditions in all cases: protein: recombinant; tags: N-terminal GST; dsDNA, one strand shown
FLI1 = biological target: T1, FLI1 (Homo sapiens, UniProt Q01543 1-452)
T1 sequence: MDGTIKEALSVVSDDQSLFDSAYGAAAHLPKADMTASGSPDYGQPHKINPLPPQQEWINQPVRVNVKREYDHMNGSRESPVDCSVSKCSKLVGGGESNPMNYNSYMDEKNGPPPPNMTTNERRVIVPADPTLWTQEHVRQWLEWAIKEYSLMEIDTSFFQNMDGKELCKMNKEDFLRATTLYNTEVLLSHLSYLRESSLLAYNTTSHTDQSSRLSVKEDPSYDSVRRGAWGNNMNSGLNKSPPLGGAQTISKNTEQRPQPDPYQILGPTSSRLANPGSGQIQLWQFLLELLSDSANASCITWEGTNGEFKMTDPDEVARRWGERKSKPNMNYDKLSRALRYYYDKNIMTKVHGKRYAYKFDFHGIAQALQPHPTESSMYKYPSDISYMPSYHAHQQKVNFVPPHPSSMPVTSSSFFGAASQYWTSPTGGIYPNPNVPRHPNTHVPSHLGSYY
How it was run: (§1)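 Human transcription factors fused to GST were expressed in yeast, captured on glutathione beads, given DNA barcodes and pooled with a GST-only negative control. Pools were incubated with 200 nmole of a 16-mer random double-stranded DNA library in Tris/NaCl/DTT/glycerol buffer at room temperature for 30 min. They were then washed, crosslinked with 0.1% formaldehyde, proximity-ligated (BsaI/T4 ligase, 1 h, 37 °C), PCR-amplified and sequenced on an Illumina NextSeq500. Binding signal is each 6-mer's read frequency for a factor divided by its frequency for the GST control.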

ELK1 = biological target: T2, ELK1 (Homo sapiens, UniProt P19419 1-428)
T2 sequence: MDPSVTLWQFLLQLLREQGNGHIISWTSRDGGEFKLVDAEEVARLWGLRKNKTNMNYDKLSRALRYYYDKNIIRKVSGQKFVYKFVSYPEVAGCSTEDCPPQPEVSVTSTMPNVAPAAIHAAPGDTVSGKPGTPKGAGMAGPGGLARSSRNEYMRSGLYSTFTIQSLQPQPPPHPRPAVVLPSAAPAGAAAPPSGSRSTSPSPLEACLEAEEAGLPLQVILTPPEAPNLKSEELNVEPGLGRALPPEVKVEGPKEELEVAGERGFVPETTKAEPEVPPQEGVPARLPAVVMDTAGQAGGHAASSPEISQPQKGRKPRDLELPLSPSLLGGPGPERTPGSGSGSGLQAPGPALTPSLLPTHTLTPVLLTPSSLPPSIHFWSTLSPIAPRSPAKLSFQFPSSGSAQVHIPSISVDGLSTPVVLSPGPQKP
How it was run: as §1

GABPA = biological target: T3, GABPA (Homo sapiens, UniProt Q06546 1-454)
T3 sequence: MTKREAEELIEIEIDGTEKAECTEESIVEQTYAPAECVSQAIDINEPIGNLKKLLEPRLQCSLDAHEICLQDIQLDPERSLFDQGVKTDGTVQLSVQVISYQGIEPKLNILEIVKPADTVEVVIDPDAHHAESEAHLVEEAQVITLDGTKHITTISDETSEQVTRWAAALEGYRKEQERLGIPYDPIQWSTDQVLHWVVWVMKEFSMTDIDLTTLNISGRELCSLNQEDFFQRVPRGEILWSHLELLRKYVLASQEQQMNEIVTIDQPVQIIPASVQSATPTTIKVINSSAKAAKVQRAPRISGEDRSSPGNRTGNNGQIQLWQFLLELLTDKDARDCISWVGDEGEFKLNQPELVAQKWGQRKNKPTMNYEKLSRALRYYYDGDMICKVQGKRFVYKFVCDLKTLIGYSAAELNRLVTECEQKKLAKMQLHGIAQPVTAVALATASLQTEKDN
How it was run: as §1

ERG = biological target: T4, ERG (Homo sapiens, UniProt P11308 1-479)
T4 sequence: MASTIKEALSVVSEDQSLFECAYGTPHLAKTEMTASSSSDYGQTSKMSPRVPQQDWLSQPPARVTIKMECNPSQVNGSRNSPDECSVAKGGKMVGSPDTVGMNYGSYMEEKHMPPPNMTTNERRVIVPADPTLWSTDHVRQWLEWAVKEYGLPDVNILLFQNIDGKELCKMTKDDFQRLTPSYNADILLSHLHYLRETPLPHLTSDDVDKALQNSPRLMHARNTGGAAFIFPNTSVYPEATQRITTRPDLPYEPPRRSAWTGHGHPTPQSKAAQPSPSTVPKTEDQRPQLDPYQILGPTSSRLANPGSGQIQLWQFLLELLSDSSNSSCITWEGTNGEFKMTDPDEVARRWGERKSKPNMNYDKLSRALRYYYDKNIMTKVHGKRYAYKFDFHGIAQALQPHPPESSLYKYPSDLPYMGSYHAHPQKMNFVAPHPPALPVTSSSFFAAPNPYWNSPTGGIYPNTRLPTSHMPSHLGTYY
How it was run: as §1

ELF1 = ELF1 (Homo sapiens, UniProt P32519 1-619)
ELF1, sequence (P32519 whole entry): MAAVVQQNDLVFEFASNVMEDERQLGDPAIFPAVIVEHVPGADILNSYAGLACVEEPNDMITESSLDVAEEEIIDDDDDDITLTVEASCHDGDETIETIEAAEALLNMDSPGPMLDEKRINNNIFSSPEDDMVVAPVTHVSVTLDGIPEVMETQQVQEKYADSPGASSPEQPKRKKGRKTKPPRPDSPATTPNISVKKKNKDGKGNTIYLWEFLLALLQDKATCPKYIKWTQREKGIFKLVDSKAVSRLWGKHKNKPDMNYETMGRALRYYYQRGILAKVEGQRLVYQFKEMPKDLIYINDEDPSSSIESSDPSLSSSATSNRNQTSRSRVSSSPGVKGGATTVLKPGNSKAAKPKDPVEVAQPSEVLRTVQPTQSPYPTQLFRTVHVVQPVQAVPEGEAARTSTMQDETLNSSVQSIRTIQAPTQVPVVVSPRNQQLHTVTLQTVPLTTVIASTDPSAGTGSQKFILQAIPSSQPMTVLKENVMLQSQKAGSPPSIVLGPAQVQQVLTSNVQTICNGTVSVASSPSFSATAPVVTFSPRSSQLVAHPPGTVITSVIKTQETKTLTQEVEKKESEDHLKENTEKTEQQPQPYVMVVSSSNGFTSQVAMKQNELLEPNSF
How it was run: as §1

EHF = biological target: T5, EHF (Homo sapiens, UniProt Q9NZC4 1-300)
T5 sequence: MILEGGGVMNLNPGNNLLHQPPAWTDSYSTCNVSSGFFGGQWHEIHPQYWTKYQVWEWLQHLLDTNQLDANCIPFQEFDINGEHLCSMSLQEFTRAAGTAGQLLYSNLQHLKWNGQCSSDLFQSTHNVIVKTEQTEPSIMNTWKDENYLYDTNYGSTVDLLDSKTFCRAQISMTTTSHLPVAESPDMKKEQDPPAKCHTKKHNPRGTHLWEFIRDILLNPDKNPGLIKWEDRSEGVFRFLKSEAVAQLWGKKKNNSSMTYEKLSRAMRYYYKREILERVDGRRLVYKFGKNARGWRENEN
How it was run: as §1

SPI1 = SPI1 (Homo sapiens, UniProt P17947 1-270)
How it was run: as §1

SPIB = SPIB (Homo sapiens, UniProt Q01892 1-262)
SPIB, sequence (Q01892 whole entry): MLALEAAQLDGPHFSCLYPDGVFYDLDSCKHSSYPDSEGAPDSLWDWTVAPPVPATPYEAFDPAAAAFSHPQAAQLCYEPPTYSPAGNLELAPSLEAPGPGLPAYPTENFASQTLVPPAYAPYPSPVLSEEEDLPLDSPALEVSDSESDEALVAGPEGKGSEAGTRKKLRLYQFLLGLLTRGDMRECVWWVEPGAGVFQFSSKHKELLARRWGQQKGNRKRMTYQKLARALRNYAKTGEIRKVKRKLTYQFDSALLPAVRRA
How it was run: as §1

ELK3 = biological target: T6, ELK3 (Homo sapiens, UniProt P41970 1-407)
T6 sequence: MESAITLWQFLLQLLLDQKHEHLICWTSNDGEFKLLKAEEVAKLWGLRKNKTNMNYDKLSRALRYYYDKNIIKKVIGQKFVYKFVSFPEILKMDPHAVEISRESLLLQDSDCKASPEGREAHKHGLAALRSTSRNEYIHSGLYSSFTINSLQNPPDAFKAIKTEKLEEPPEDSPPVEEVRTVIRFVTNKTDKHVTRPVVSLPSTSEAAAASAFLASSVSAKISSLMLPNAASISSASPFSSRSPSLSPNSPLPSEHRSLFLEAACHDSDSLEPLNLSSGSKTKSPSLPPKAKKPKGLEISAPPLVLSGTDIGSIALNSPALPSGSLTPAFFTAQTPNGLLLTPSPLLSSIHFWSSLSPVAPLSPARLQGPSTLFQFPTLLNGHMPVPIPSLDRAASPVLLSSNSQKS
How it was run: as §1

ACTAAG
binding signal (FLI1): 1.04 fold enrichment (6-mer frequency, TF over GST control) | binding signal (ELK1): 1.08 fold enrichment (6-mer frequency, TF over GST control) | binding signal (GABPA): 1.11 fold enrichment (6-mer frequency, TF over GST control) | binding signal (ERG): 1.02 fold enrichment (6-mer frequency, TF over GST control) | binding signal (ELF1): 1.04 fold enrichment (6-mer frequency, TF over GST control) | binding signal (EHF): 1.15 fold enrichment (6-mer frequency, TF over GST control) | binding signal (SPI1): 1.12 fold enrichment (6-mer frequency, TF over GST control) | binding signal (SPIB): 1.14 fold enrichment (6-mer frequency, TF over GST control) | binding signal (ELK3): 1.07 fold enrichment (6-mer frequency, TF over GST control)

TGACTA
binding signal (FLI1): 1.14 fold enrichment (6-mer frequency, TF over GST control) | binding signal (ELK1): 1.08 fold enrichment (6-mer frequency, TF over GST control) | binding signal (GABPA): 1.08 fold enrichment (6-mer frequency, TF over GST control) | binding signal (ERG): 1.03 fold enrichment (6-mer frequency, TF over GST control) | binding signal (ELF1): 1.09 fold enrichment (6-mer frequency, TF over GST control) | binding signal (EHF): 1.11 fold enrichment (6-mer frequency, TF over GST control) | binding signal (SPI1): 1.14 fold enrichment (6-mer frequency, TF over GST control) | binding signal (SPIB): 1.17 fold enrichment (6-mer frequency, TF over GST control) | binding signal (ELK3): 1.14 fold enrichment (6-mer frequency, TF over GST control)

CACCAC
binding signal (FLI1): 1.15 fold enrichment (6-mer frequency, TF over GST control) | binding signal (ELK1): 1.2 fold enrichment (6-mer frequency, TF over GST control) | binding signal (GABPA): 1.23 fold enrichment (6-mer frequency, TF over GST control) | binding signal (ERG): 1.18 fold enrichment (6-mer frequency, TF over GST control) | binding signal (ELF1): 1.18 fold enrichment (6-mer frequency, TF over GST control) | binding signal (EHF): 1.11 fold enrichment (6-mer frequency, TF over GST control) | binding signal (SPI1): 1.18 fold enrichment (6-mer frequency, TF over GST control) | binding signal (SPIB): 1.14 fold enrichment (6-mer frequency, TF over GST control) | binding signal (ELK3): 1.06 fold enrichment (6-mer frequency, TF over GST control)

ACCTTC
binding signal (FLI1): 1.8 fold enrichment (6-mer frequency, TF over GST control) | binding signal (ELK1): 1.94 fold enrichment (6-mer frequency, TF over GST control) | binding signal (GABPA): 1.79 fold enrichment (6-mer frequency, TF over GST control) | binding signal (ERG): 2.03 fold enrichment (6-mer frequency, TF over GST control) | binding signal (ELF1): 1.92 fold enrichment (6-mer frequency, TF over GST control) | binding signal (EHF): 2.02 fold enrichment (6-mer frequency, TF over GST control) | binding signal (SPI1): 1.75 fold enrichment (6-mer frequency, TF over GST control) | binding signal (SPIB): 1.95 fold enrichment (6-mer frequency, TF over GST control) | binding signal (ELK3): 1.8 fold enrichment (6-mer frequency, TF over GST control)

GACTAC
binding signal (FLI1): 1.17 fold enrichment (6-mer frequency, TF over GST control) | binding signal (ELK1): 1.19 fold enrichment (6-mer frequency, TF over GST control) | binding signal (GABPA): 1.15 fold enrichment (6-mer frequency, TF over GST control) | binding signal (ERG): 1.07 fold enrichment (6-mer frequency, TF over GST control) | binding signal (ELF1): 1.15 fold enrichment (6-mer frequency, TF over GST control) | binding signal (EHF): 1.12 fold enrichment (6-mer frequency, TF over GST control) | binding signal (SPI1): 1.12 fold enrichment (6-mer frequency, TF over GST control) | binding signal (SPIB): 1.19 fold enrichment (6-mer frequency, TF over GST control) | binding signal (ELK3): 1.1 fold enrichment (6-mer frequency, TF over GST control)

CCCTCC
binding signal (FLI1): 1.37 fold enrichment (6-mer frequency, TF over GST control) | binding signal (ELK1): 1.54 fold enrichment (6-mer frequency, TF over GST control) | binding signal (GABPA): 1.5 fold enrichment (6-mer frequency, TF over GST control) | binding signal (ERG): 1.41 fold enrichment (6-mer frequency, TF over GST control) | binding signal (ELF1): 1.49 fold enrichment (6-mer frequency, TF over GST control) | binding signal (EHF): 1.37 fold enrichment (6-mer frequency, TF over GST control) | binding signal (SPI1): 1.35 fold enrichment (6-mer frequency, TF over GST control) | binding signal (SPIB): 1.39 fold enrichment (6-mer frequency, TF over GST control) | binding signal (ELK3): 1.37 fold enrichment (6-mer frequency, TF over GST control)

TTCCCC
binding signal (FLI1): 1.74 fold enrichment (6-mer frequency, TF over GST control) | binding signal (ELK1): 1.58 fold enrichment (6-mer frequency, TF over GST control) | binding signal (GABPA): 1.71 fold enrichment (6-mer frequency, TF over GST control) | binding signal (ERG): 1.67 fold enrichment (6-mer frequency, TF over GST control) | binding signal (ELF1): 1.72 fold enrichment (6-mer frequency, TF over GST control) | binding signal (EHF): 1.68 fold enrichment (6-mer frequency, TF over GST control) | binding signal (SPI1): 2.54 fold enrichment (6-mer frequency, TF over GST control) | binding signal (SPIB): 1.66 fold enrichment (6-mer frequency, TF over GST control) | binding signal (ELK3): 1.61 fold enrichment (6-mer frequency, TF over GST control)
